# In PubChem BioAssay AID1159580 (chemical genetic matrix, 2015):
# Hit rate of the full screen: of about 5,500 compounds, about 2,000 (36%) were called active. About 18% were inconclusive and are not listed. The list shows a part of the results. Values without a mark were called inactive. No stated cut-off is given here; in the data, active means normalized growth mostly below about 0.91 (no sharp cut-off); inconclusive means no clear call, values can overlap the other calls; inactive means mostly above about 0.92.
# Experiment: chemical genetic growth profiling, strain panel (AID 1159580);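 further: tested at 20 µM; growth read once vehicle control cultures reached saturation at 30 °C; 1 = growth at the plate median or of vehicle wells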
# Conditions: growth OD
compound,measurement,setting,value
COC(=O)c1c(C)c2c(c(C)c1OC)OC(=O)c1c(C)c(Cl)c(OC)c(Cl)c1O2,normalized growth,"S. cerevisiae deletion strains, locus YBR021W, strain FUR4, stronger effect = lower value",0.99
same,normalized growth,"S. cerevisiae deletion strains, locus YBR229C, strain ROT2, stronger effect = lower value",1.01
same,normalized growth,"S. cerevisiae deletion strains, locus YCL029C, strain bik1, stronger effect = lower value",1.02
same,normalized growth,"S. cerevisiae deletion strains, locus YDL035C, strain GPR1, stronger effect = lower value",1.03
same,normalized growth,"S. cerevisiae deletion strains, locus YDL074C, strain BRE1, stronger effect = lower value",1.04
same,normalized growth,"S. cerevisiae deletion strains, locus YDL101C, strain DUN1, stronger effect = lower value",1.02
same,normalized growth,"S. cerevisiae deletion strains, locus YDL134C, strain PPH21, stronger effect = lower value",1.01
same,normalized growth,"S. cerevisiae deletion strains, locus YDL185W, strain tfp1, stronger effect = lower value",1.01
same,normalized growth,"S. cerevisiae deletion strains, locus YDL192W, strain arf1, stronger effect = lower value",1.02
same,normalized growth,"S. cerevisiae deletion strains, locus YDR101C, strain arx1, stronger effect = lower value",1
same,normalized growth,"S. cerevisiae deletion strains, locus YDR150W, strain NUM1, stronger effect = lower value",1.02
same,normalized growth,"S. cerevisiae deletion strains, locus YDR162C, strain NBP2, stronger effect = lower value",1.03
same,normalized growth,"S. cerevisiae deletion strains, locus YDR318W, strain mcm21, stronger effect = lower value",1.02
same,normalized growth,"S. cerevisiae deletion strains, locus YDR388W, stronger effect = lower value",1.02
same,normalized growth,"S. cerevisiae deletion strains, locus YDR502C, strain sam2, stronger effect = lower value",1.03
same,normalized growth,"S. cerevisiae deletion strains, locus YEL061C, strain CIN8, stronger effect = lower value",1.01
same,normalized growth,"S. cerevisiae deletion strains, locus YER110C, stronger effect = lower value",1.02
same,normalized growth,"S. cerevisiae deletion strains, locus YER155C, strain BEM2, stronger effect = lower value",0.998
same,normalized growth,"S. cerevisiae deletion strains, locus YER167W, strain BCK2, stronger effect = lower value",1.03
same,normalized growth,"S. cerevisiae deletion strains, locus YGL078C, strain dbp3, stronger effect = lower value",1.01
same,normalized growth,"S. cerevisiae deletion strains, locus YGL086W, strain mad1, stronger effect = lower value",1.03
same,normalized growth,"S. cerevisiae deletion strains, locus YGL248W, strain PDE1, stronger effect = lower value",1.01
same,normalized growth,"S. cerevisiae deletion strains, locus YGR135W, strain pre9, stronger effect = lower value",1.03
same,normalized growth,"S. cerevisiae deletion strains, locus YGR229C, strain SMI1, stronger effect = lower value",1.06
same,normalized growth,"S. cerevisiae deletion strains, locus YGR252W, strain gcn5, stronger effect = lower value",1.01
same,normalized growth,"S. cerevisiae deletion strains, locus YHR030C, strain SLT2, stronger effect = lower value",1.02
same,normalized growth,"S. cerevisiae deletion strains, locus YHR079C, strain IRE1 (second series), stronger effect = lower value",1.01
same,normalized growth,"S. cerevisiae deletion strains, locus YHR094C, strain hxt1, stronger effect = lower value",1.02
same,normalized growth,"S. cerevisiae deletion strains, locus YHR129C, strain ARP1, stronger effect = lower value",1.01
same,normalized growth,"S. cerevisiae deletion strains, locus YHR200W, strain rpn10, stronger effect = lower value",1.02
same,normalized growth,"S. cerevisiae deletion strains, locus YIL066C, strain RNR3, stronger effect = lower value",1.04
same,normalized growth,"S. cerevisiae deletion strains, locus YIL073C, strain SPO22, stronger effect = lower value",1.09
same,normalized growth,"S. cerevisiae deletion strains, locus YIL125W, strain kgd1, stronger effect = lower value",1.01
same,normalized growth,"S. cerevisiae deletion strains, locus YIR030C, strain dcg1, stronger effect = lower value",1.01
same,normalized growth,"S. cerevisiae deletion strains, locus YJL095W, strain BCK1, stronger effect = lower value",1.04
same,normalized growth,"S. cerevisiae deletion strains, locus YJL134W, strain LCB3, stronger effect = lower value",1.01
same,normalized growth,"S. cerevisiae deletion strains, locus YJL168C, strain set2, stronger effect = lower value",1.02
same,normalized growth,"S. cerevisiae deletion strains, locus YJL187C, strain SWE1 (second series), stronger effect = lower value",1.03
same,normalized growth,"S. cerevisiae deletion strains, locus YJR043C, strain POL32, stronger effect = lower value",1.03
same,normalized growth,"S. cerevisiae deletion strains, locus YKL009W, strain mrt4, stronger effect = lower value",1.37 [resistant] (active)
same,normalized growth,"S. cerevisiae deletion strains, locus YKL068W, stronger effect = lower value",1.04
same,normalized growth,"S. cerevisiae deletion strains, locus YKL085W, strain MDH1 (second series), stronger effect = lower value",1.23 [resistant] (active)
same,normalized growth,"S. cerevisiae deletion strains, locus YKL085W, strain MDH1, stronger effect = lower value",1.23 [resistant] (active)
same,normalized growth,"S. cerevisiae deletion strains, locus YKR001C, strain vps1, stronger effect = lower value",1.01
same,normalized growth,"S. cerevisiae deletion strains, locus YLR039C, strain RIC1, stronger effect = lower value",1.06
same,normalized growth,"S. cerevisiae deletion strains, locus YLR058C, strain SHM2, stronger effect = lower value",1.02
same,normalized growth,"S. cerevisiae deletion strains, locus YLR102C, strain apc9, stronger effect = lower value",1.01
same,normalized growth,"S. cerevisiae deletion strains, locus YLR262C, strain YPT6, stronger effect = lower value",1.07
same,normalized growth,"S. cerevisiae deletion strains, locus YLR268W, strain sec22, stronger effect = lower value",1.02
same,normalized growth,"S. cerevisiae deletion strains, locus YLR330W, strain CHS5, stronger effect = lower value",1.02
same,normalized growth,"S. cerevisiae deletion strains, locus YLR342W, strain FKS1 (second series), stronger effect = lower value",1.05
same,normalized growth,"S. cerevisiae deletion strains, locus YLR371W, strain rom2, stronger effect = lower value",1.01
same,normalized growth,"S. cerevisiae deletion strains, locus YLR418C, strain cdc73, stronger effect = lower value",1.03
same,normalized growth,"S. cerevisiae deletion strains, locus YML016C, strain PPZ1, stronger effect = lower value",1.01
same,normalized growth,"S. cerevisiae deletion strains, locus YML032C, strain rad52, stronger effect = lower value",1.01
same,normalized growth,"S. cerevisiae deletion strains, locus YML124C, strain tub3, stronger effect = lower value",1.04
same,normalized growth,"S. cerevisiae deletion strains, locus YMR078C, strain ctf18, stronger effect = lower value",1.01
same,normalized growth,"S. cerevisiae deletion strains, locus YMR223W, strain ubp8, stronger effect = lower value",1.02
same,normalized growth,"S. cerevisiae deletion strains, locus YMR307W, strain GAS1, stronger effect = lower value",1.04
same,normalized growth,"S. cerevisiae deletion strains, locus YNL067W, strain RPL9B, stronger effect = lower value",1.02
same,normalized growth,"S. cerevisiae deletion strains, locus YNL128W, strain TEP1, stronger effect = lower value",1.04
same,normalized growth,"S. cerevisiae deletion strains, locus YNL233W, strain BNI4, stronger effect = lower value",1.02
same,normalized growth,"S. cerevisiae deletion strains, locus YNL250W, strain rad50, stronger effect = lower value",1.04
same,normalized growth,"S. cerevisiae deletion strains, locus YNL271C, strain bni1, stronger effect = lower value",1.02
same,normalized growth,"S. cerevisiae deletion strains, locus YNL298W, strain CLA4, stronger effect = lower value",1.02
same,normalized growth,"S. cerevisiae deletion strains, locus YNL307C, strain MCK1, stronger effect = lower value",1.01
same,normalized growth,"S. cerevisiae deletion strains, locus YNL322C, strain KRE1, stronger effect = lower value",1.02
same,normalized growth,"S. cerevisiae deletion strains, locus YNR052C, strain pop2, stronger effect = lower value",1.02
same,normalized growth,"S. cerevisiae deletion strains, locus YOL012C, strain htz1",0.795
same,normalized growth,"S. cerevisiae deletion strains, locus YOL147C, strain pex11, stronger effect = lower value",1.01
same,normalized growth,"S. cerevisiae deletion strains, locus YOR061W, strain CKA2, stronger effect = lower value",1.01
same,normalized growth,"S. cerevisiae deletion strains, locus YOR069W, strain VPS5, stronger effect = lower value",1.01
same,normalized growth,"S. cerevisiae deletion strains, locus YOR136W, strain idh2, stronger effect = lower value",1.02
same,normalized growth,"S. cerevisiae deletion strains, locus YOR144C, strain elg1, stronger effect = lower value",1.01
same,normalized growth,"S. cerevisiae deletion strains, locus YOR184W, strain ser1, stronger effect = lower value",1.02
same,normalized growth,"S. cerevisiae deletion strains, locus YOR316C, strain cot1, stronger effect = lower value",1.02
same,normalized growth,"S. cerevisiae deletion strains, locus YPL055C, strain LGE1, stronger effect = lower value",1.04
same,normalized growth,"S. cerevisiae deletion strains, locus YPR119W, strain clb2, stronger effect = lower value",1.01
same,normalized growth,"S. cerevisiae deletion strains, locus YPR141C, strain kar3, stronger effect = lower value",1.02
same,normalized growth,"S. cerevisiae deletion strains, locus YPR163C, strain tif3, stronger effect = lower value",1.01
same,normalized growth,"S. cerevisiae deletion strains, locus YPR167C, strain met16, stronger effect = lower value",1.02
same,normalized growth,"S. cerevisiae deletion strains, strain wtn01, stronger effect = lower value",1.01
same,normalized growth,"S. cerevisiae strains, strain wild type, stronger effect = lower value",1.02
